Each structure is given as a SMILES string. The campaign covered roughly 350,000 compounds. About 7,000 (2%) were called active. Rule as the data show it: active = activation above about 40%; inconclusive = no clear call, values can overlap the other calls; inactive = below that. This excerpt belongs to a sample that is enriched for actives.

This assay can be described thus: raisers of Bmi1 knock-in reporter signal – mouse ES cells, Bmi1 luciferase knock-in, single point, esBAF inhibitor project, primary screen (AID 602393).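 Also: 0% = median of the plate's neutral control wells and 100% = double that signal; a rise in the Bmi1 reporter signal indicates esBAF inhibition.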 Particulars: 24 h, at 12.5 µM, active compounds read high, 100% = twice the neutral-well signal.
`Nc1nc(COC(=O)CCC(=O)c2ccc(Cl)cc2)nc(Nc2ccccc2)n1`: the reporter increase is -2.01% (inactive). Turning to `C[C@@H]1CN([C@H](C)CO)C(=O)CCCn2nncc2CO[C@@H]1CN(C)Cc1ccc2c(c1)OCCN2C`, the reporter increase is -3.86% (inactive).

On to `CO[C@H]1CN(C)C(=O)c2cc(NS(=O)(=O)CC(F)(F)F)ccc2OC[C@@H](C)N(C(=O)c2ccc3c(c2)OCO3)C[C@@H]1C`, for which the reporter increase is 2.12% (inactive).

For the molecule `O=C(COC(=O)Cc1ccc(Cl)cc1Cl)NCc1ccco1`, the reporter increase was -12.6% (inactive).

Regarding `O=C(C[C@@H]1C=C[C@@H](NS(=O)(=O)c2ccccc2)[C@@H](CO)O1)NCc1ccccc1F`, the reporter increase is -1.71% (inactive). As for `OC(c1ccccc1)c1nc(-c2cnc3ccccc3c2)cs1` (centres undefined), the reporter increase was 50.7% (active). Take `O=C(NCCc1cccc(F)c1)C1CCCN(c2nc3ccccc3s2)C1` (centres undefined): the reporter increase was 3.83% (inactive). Take `CC(=O)Nc1cccc(-c2cnc3ccccc3n2)c1`: the reporter increase is 72.3% (active). Regarding `COc1ccc(CN(C)C[C@@H]2OCCCC[C@H](C)Oc3ccc(NS(=O)(=O)c4ccc(F)cc4)cc3C(=O)N([C@@H](C)CO)C[C@@H]2C)cc1`, the reporter increase was -7.82% (inactive). As for `CCOc1ccc(C(=O)Nc2c3c(nn2-c2ccccc2)CS(=O)(=O)C3)cc1`, the reporter increase was -0.973% (inactive). The figure for `Cc1ccccc1OCC(=O)Nc1nc(C)c(C(=O)N(C)C)s1` is 9.35% (inactive). With `COc1ccccc1NC(=O)CSc1nc2sc3c(c2c(=O)n1-c1ccccc1)CCN(C)C3`, the reporter increase is 50.8% (active). Take `CC(C)NC(=O)N(C)C[C@H]1OCCCC[C@@H](C)Oc2ccc(NS(C)(=O)=O)cc2C(=O)N([C@H](C)CO)C[C@H]1C`: the reporter increase is -1.04% (inactive). In the case of `O=C(CCc1ccccc1F)N1CCN(c2ccccc2)CC1`, the reporter increase is 1.91% (inactive).

For the molecule `CCOC(=O)c1ccc(NC(=O)CNC(=O)c2ccco2)cc1`, the reporter increase was -2.33% (inactive). The figure for `COCC(=O)Nc1ccc2c(c1)C(=O)N(C)[C@@H]1CC[C@H](CC(=O)NCC3CC3)O[C@@H]1CO2` is -2.01% (inactive); for `C[C@@H](O)C#Cc1ccc2c(c1)O[C@@H](CN(C)C)[C@@H](C)CN([C@@H](C)CO)S2(=O)=O` it is -2.61% (inactive); for `O=C(COc1ccccc1Cl)N1CCCCCCC1` it is 5.02% (inactive). With `CC(C)N(C(=O)[C@H]1C[C@H](CC(=O)NCCC2=CCCCC2)C(=O)N2CCc3c([nH]c4cc(CCC(=O)N(C)C)ccc34)[C@]12C)C(C)C`, the reporter increase was 5.79% (inactive).

On to `O=C(NCC[C@@H]1CC[C@H](NS(=O)(=O)c2cccc(F)c2)[C@H](CO)O1)c1cnccn1`, for which the reporter increase is -3.13% (inactive). In the case of `Cc1nn(CCOc2ccccc2)c(=O)n1-c1ccccc1F`, the reporter increase is 49.4% (active).

As for `c1ccc(-c2csc(N3CCc4ccccc4C3)n2)cc1`, the reporter increase is 21.9% (inactive).

On to `CCCC(=O)Nc1ccc2c(c1)C(=O)N(C)[C@@H]1CC[C@H](CC(=O)NCCN3CCCCC3)O[C@@H]1CO2`, for which the reporter increase was 0.938% (inactive). On to `CC(C)NC(=O)N(C)C[C@@H]1Oc2ncc(C#CC3CC3)cc2C(=O)N([C@@H](C)CO)C[C@H]1C`, for which the reporter increase was 5.43% (inactive). In the case of `COc1cccc(OC)c1OCCN1CCN(C(=O)c2ccco2)CC1`, the reporter increase was -3.54% (inactive). On to `O=C(O)C[C@H]1C[C@@H]2c3cc(NC(=O)Nc4ccc(C(F)(F)F)cc4)ccc3O[C@@H]2[C@@H](CO)O1`, for which the reporter increase is 2.29% (inactive). As to `COc1ccc(/C=N/Nc2nc3ccccc3c(=O)[nH]2)cc1`, the reporter increase was 45.1% (active). In the case of `O=C(NCCCn1ccnc1)c1cc(-c2ccccc2)on1`, the reporter increase is 47.2% (active). As to `C/C=C/c1cnc2c(c1)C(=O)N([C@@H](C)CO)C[C@H](C)[C@H](CN(C)C(=O)CN1CCOCC1)O2`, the reporter increase was 1.11% (inactive). As to `CCNC(=O)C[C@@H]1CC[C@H](NC(=O)C2CCC2)[C@@H](CO)O1`, the reporter increase is 4.25% (inactive). For `C[C@@H]1CN([C@H](C)CO)C(=O)c2cc(NC(=O)CCCN(C)C)ccc2O[C@@H](C)CCCCO[C@H]1CN(C)CC1CCCCC1`, the reporter increase was -2.94% (inactive). For the molecule `Cc1csc(NC(=O)CN2CCCCCC2)n1`, the reporter increase was -1.61% (inactive). In the case of `Cc1noc(C)c1COC(=O)c1cc2ccccc2cc1O`, the reporter increase was -1.05% (inactive). `Cc1ccc(OCc2nc(C#N)c(N3CCCC3)o2)cc1`: the reporter increase is 6.84% (inactive). On to `COc1cccc(C(=O)NNS(=O)(=O)c2ccc(F)cc2)c1`, for which the reporter increase was -2.92% (inactive). Regarding `Cc1cc(C(=O)Nc2nnc(C3CC3)s2)c(C)s1`, the reporter increase was 62.3% (active). As for `O=C(C[C@H]1CC[C@H](NC(=O)c2ccc3c(c2)OCO3)[C@H](CO)O1)NCc1ccc(Oc2ccccc2)cc1`, the figure is -8.21% (inactive). For `Cc1ccc2cc(/C=N/Nc3ccc(C(=O)O)cc3)c(Cl)nc2c1`, the reporter increase is 63.2% (active). Regarding `O=C(CN1C(=O)COc2ccc(Cl)cc21)Nc1ccc(N2CCOCC2)cc1`, the reporter increase was -1.03% (inactive). `O=C(CN1CCCCCC1)Nc1ccc(Cl)cc1F`: the reporter increase is -12.4% (inactive).

With `Cc1cccc(C)c1NC(=O)COC(=O)c1ccccc1O`, the reporter increase was 0.59% (inactive). As to `Cc1cccc(CSc2ccc(-c3cccs3)nn2)c1`, the reporter increase is 50.5% (active). `C[C@@H]1CCCCO[C@@H](CN(C)S(=O)(=O)c2ccccc2)[C@H](C)CN([C@H](C)CO)C(=O)c2cc(NC(=O)CCC(F)(F)F)ccc2O1`: the reporter increase was 3.27% (inactive). `C[C@@H]1CN([C@H](C)CO)C(=O)c2cc(C#CC3(O)CCCC3)cnc2O[C@H]1CN(C)Cc1ccncc1`: the reporter increase was -2.58% (inactive). Take `CN1C[C@H]2[C@@H](c3ccccc31)[C@@H](CO)N2C(=O)Nc1ccccc1`: the reporter increase was 3.76% (inactive).

With `C=CCN1C(=O)C(Cc2cccc(Cl)c2)S/C1=N/N=C/c1ccco1` (centres undefined), the reporter increase was -2.3% (inactive). For `O=C(C[C@@H]1CC[C@@H](NC(=O)C2CC2)[C@H](CO)O1)NCc1ccncc1`, the reporter increase is -3.27% (inactive). On to `O=C(Nc1ccc(Cl)c(Cl)c1)c1ccccc1NC(=O)C1CC=CCC1C(=O)O` (centres undefined), for which the reporter increase was 92.4% (active). Regarding `O=C(C[C@H]1CC[C@@H](NC(=O)c2ccncc2)[C@@H](CO)O1)Nc1ccccc1`, the reporter increase was -0.301% (inactive).

Source of the values: PubChem BioAssay AID602393 (Broad Institute, 2012).
